Reference: PubChem BioAssay (Tox21)
Where “and” joins values, the source holds several entries; their conditions need not be identical. Equal values may be shown once. Results filed as inconclusive are left out. A call without a number means that no potency is given here. A structure can be active in one record and inactive in another. Calls of active or inactive are those of the source. Unless noted, the call rests on the fitted dose curve; in most records, active means well fitted curve in the direction sought with a large enough effect in the repeat runs; inconclusive means weak or mixed curves; inactive means no such curve, though single readings can be large; an effect the other way counts as inactive or inconclusive.

Columns and labels:
[1] = target: Acetylcholinesterase (Homo sapiens) (UniProt P22303); assay: Acetylcholinesterase (AChE) small molecule antagonists: fluorescence cell-based qHTS assay (AID 1347398; calls by dose curve; further: nearly all actives have a fitted effect of over 50% in size); conditions: Potency: AChE activity
Sequence of Acetylcholinesterase (Homo sapiens) (P22303 whole entry, looked up): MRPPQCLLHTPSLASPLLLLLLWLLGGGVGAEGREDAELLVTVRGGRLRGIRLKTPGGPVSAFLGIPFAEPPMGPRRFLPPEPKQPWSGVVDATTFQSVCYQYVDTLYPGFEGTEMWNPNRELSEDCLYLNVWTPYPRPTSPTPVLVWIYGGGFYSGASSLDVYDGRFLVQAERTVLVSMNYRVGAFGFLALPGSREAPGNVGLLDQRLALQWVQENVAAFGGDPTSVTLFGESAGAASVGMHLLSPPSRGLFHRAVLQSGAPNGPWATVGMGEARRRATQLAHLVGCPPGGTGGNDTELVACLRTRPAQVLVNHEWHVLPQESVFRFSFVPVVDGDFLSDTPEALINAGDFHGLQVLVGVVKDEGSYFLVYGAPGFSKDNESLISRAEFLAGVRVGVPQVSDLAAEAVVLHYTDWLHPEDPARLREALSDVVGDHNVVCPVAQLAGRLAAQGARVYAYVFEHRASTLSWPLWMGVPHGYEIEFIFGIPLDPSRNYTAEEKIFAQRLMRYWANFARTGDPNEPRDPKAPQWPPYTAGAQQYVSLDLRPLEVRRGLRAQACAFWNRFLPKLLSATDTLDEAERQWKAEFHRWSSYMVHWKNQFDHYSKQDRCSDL
Method in brief: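 SH-SY5Y, 2,000 cells/well, attached overnight; cmpd 30 min 37 C; acetylthiocholine/Thiolite Green cocktail 40 min RT; fluorescence Ex/Em 490/520 nm.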

[2] = target: Acetylcholinesterase (Homo sapiens) (UniProt P22303); assay: Acetylcholinesterase (AChE) small molecule antagonists: enzyme-based qHTS assay with human liver microsomes (AID 1347399; calls by dose curve; further: nearly all actives have a fitted effect of over 60% in size); conditions: Potency: qHTS inhibition
Method in brief: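 Recombinant human AChE (50 mU/mL in the enzyme mix) and human liver microsomes (0.25 mg/mL final) were preincubated with compound and NADPH (0.25 mg/mL final) for 30 min at 37 C. Acetylthiocholine/DTNB was then added; thiocholine was read colorimetrically after 10 min at room temperature.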

[3] = target: Cytochrome P450 2D6 (Homo sapiens) (UniProt P10635); assay: Cytochrome P450 Family 2 Subfamily D Member 6 (CYP2D6) small molecule antagonists: luciferase reporter qHTS assay (AID 1671196); further: nearly all actives have a fitted effect of over 50% in size; on activity change, negative = inhibition: series mostly up to about 120 µM
Sequence of Cytochrome P450 2D6 (Homo sapiens) (P10635 whole entry, looked up): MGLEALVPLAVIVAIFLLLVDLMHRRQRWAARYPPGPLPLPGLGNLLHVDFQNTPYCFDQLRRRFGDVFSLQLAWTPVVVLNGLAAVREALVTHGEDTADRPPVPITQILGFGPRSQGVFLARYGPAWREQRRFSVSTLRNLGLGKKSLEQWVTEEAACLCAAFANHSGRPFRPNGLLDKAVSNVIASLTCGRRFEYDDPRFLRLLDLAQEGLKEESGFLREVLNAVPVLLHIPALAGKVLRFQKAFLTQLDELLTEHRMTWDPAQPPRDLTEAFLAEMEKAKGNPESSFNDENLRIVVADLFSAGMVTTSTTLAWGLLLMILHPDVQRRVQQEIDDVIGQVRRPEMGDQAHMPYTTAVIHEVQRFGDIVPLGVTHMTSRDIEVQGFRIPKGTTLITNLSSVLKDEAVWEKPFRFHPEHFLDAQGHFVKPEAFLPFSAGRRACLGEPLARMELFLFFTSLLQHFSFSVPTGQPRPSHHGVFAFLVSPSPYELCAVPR
Method in brief: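 Luminogenic proluciferin substrate, CYP2D6 enzyme; 10 min RT preincubation with compound, NADPH regeneration system added, 1 h RT. Stop/detection reagent, 20 min RT, luminescence read (RLU). Signal proportional to CYP activity.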

[4] = target: Cytochrome P450 2C19 (Homo sapiens) (UniProt P33261); assay: Cytochrome P450 Family 2 Subfamily C Member 19 (CYP2C19) small molecule antagonists: luciferase reporter qHTS assay (AID 1671197); further: nearly all actives have a fitted effect of over 65% in size; on activity change, negative = inhibition: series mostly up to about 120 µM
Sequence of Cytochrome P450 2C19 (Homo sapiens) (P33261 whole entry, looked up): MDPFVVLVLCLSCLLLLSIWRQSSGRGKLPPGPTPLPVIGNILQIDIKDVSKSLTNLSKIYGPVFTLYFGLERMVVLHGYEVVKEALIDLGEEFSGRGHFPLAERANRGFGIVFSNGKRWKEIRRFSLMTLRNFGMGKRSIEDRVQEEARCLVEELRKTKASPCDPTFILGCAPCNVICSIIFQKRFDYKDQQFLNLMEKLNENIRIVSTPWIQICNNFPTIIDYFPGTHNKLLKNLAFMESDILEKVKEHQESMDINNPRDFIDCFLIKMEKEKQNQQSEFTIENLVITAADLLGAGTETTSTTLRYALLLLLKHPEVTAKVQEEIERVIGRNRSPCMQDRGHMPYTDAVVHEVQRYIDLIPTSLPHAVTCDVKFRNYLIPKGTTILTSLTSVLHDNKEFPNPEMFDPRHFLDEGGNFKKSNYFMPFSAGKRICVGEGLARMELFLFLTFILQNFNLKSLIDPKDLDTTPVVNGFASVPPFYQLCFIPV
Method in brief: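 Quantitative high-throughput screen of the Tox21 library using CYP2C19 with proluciferin substrate. Reaction: NADPH regeneration, 37C, 1 h, after 10 min compound preincubation at room temperature. Readout: luminescence.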

[5] = target: Cytochrome P450 2C9 (Homo sapiens) (UniProt P11712); assay: Cytochrome P450 Family 2 Subfamily C Member 9 (CYP2C9) small molecule antagonists: luciferase reporter qHTS assay (AID 1671198); further: nearly all actives have a fitted effect of over 50% in size; on activity change, negative = inhibition: series mostly up to about 120 µM
Sequence of Cytochrome P450 2C9 (Homo sapiens) (P11712 whole entry, looked up): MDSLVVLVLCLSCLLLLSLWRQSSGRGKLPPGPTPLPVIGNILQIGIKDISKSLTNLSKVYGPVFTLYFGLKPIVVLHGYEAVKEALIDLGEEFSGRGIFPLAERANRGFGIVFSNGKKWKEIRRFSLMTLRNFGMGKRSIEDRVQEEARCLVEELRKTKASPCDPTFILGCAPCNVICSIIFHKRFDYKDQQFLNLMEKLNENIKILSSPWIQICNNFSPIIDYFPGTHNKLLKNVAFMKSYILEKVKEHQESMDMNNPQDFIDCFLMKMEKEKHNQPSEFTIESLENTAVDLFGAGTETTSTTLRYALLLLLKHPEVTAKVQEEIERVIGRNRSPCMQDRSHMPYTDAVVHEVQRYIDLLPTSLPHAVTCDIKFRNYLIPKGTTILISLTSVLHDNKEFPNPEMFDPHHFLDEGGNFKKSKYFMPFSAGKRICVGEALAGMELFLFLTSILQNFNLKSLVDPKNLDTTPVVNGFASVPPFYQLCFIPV
Method in brief: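 P450-Glo proluciferin substrate with CYP2C9 enzyme; 10 min RT preincubation, then NADPH regeneration 1 h at 37C; luciferin detection reagent 20 min RT, luminescence in relative luminescence units.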

[6] = target: Cytochrome P450 1A2 (Homo sapiens) (UniProt P05177); assay: Cytochrome P450 Family 1 Subfamily A Member 2 (CYP1A2) small molecule antagonists: luciferase reporter qHTS assay (AID 1671199); further: nearly all actives have a fitted effect of over 50% in size; on activity change, negative = inhibition: series mostly up to about 120 µM
Sequence of Cytochrome P450 1A2 (Homo sapiens) (P05177 whole entry, looked up): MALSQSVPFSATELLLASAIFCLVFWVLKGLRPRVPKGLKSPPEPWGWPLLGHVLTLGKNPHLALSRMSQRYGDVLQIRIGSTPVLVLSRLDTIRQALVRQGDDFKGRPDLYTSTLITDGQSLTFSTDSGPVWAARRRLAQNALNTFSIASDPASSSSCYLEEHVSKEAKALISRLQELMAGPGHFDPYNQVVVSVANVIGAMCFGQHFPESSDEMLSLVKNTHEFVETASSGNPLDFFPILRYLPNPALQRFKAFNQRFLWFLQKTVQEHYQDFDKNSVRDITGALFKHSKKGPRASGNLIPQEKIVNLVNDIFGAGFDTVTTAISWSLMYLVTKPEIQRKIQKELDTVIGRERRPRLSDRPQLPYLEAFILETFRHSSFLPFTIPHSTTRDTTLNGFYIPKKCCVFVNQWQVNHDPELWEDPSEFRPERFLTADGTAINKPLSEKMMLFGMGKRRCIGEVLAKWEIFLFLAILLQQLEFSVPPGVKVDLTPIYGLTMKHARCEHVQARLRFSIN
Method in brief: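 Luminescence readout (relative luminescence units) after luciferin detection reagent, 20 min RT. Preceded by 1 h room-temperature CYP1A2 reaction with NADPH regeneration solution following 10 min compound preincubation with enzyme and proluciferin substrate. Furafylline positive control.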

[7] = target: Voltage-gated inwardly rectifying potassium channel KCNH2 (Homo sapiens) (UniProt Q12809); assay: Human Ether-a-go-go-Related Gene (hERG) channel small molecule antagonists: fluorescence cell-based qHTS assay (AID 1671200); further: nearly all actives have a fitted effect of over 50% in size;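 on activity change, negative = inhibition: hERG-expressing U2OS cells given a thallium stimulus after FluxOR II dye loading; series mostly up to about 77 µM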
Sequence of Voltage-gated inwardly rectifying potassium channel KCNH2 (Homo sapiens) (Q12809 whole entry, looked up): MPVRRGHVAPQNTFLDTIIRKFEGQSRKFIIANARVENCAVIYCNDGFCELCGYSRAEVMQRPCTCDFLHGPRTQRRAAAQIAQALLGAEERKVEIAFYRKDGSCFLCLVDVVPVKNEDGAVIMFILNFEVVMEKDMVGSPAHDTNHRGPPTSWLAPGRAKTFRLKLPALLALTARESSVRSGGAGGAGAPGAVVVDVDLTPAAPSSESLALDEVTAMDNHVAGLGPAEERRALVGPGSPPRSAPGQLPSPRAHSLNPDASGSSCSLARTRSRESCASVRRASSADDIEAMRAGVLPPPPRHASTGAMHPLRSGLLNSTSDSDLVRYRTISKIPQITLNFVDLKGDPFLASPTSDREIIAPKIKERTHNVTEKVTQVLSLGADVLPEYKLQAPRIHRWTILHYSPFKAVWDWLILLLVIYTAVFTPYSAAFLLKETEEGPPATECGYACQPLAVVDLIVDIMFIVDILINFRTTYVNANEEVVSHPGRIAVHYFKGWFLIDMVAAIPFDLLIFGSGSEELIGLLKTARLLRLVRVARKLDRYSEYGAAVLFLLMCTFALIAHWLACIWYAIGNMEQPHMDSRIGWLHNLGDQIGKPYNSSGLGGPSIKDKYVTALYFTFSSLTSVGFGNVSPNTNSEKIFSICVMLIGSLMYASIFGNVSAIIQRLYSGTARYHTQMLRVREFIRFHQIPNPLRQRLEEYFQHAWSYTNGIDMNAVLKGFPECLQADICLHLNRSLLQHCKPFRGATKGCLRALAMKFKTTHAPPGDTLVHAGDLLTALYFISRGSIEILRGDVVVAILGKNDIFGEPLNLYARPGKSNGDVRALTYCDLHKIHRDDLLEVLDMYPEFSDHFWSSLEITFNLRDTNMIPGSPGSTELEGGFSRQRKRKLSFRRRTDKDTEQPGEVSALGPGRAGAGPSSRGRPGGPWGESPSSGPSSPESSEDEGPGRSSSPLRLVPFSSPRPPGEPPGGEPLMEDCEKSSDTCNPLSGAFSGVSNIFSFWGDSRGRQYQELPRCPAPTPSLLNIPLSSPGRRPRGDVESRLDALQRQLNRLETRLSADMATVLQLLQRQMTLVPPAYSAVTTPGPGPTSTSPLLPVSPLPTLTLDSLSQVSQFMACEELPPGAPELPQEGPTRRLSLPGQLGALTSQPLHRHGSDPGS
Method in brief: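 Channel function was assessed by thallium flux. Cells seeded the previous day and kept at 37 C took up FluxOR II dye over 1 h in the dark at room temperature, then sat another 10 min before stimulation.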

[8] = target: Cytochrome P450 3A4 (Homo sapiens) (UniProt P08684); assay: Cytochrome P450 Family 3 Subfamily A Member 4 (CYP3A4) small molecule antagonists: luciferase reporter qHTS assay (AID 1671201); further: nearly all actives have a fitted effect of over 50% in size; on activity change, negative = inhibition: series mostly up to about 120 µM
Sequence of Cytochrome P450 3A4 (Homo sapiens) (P08684 whole entry, looked up): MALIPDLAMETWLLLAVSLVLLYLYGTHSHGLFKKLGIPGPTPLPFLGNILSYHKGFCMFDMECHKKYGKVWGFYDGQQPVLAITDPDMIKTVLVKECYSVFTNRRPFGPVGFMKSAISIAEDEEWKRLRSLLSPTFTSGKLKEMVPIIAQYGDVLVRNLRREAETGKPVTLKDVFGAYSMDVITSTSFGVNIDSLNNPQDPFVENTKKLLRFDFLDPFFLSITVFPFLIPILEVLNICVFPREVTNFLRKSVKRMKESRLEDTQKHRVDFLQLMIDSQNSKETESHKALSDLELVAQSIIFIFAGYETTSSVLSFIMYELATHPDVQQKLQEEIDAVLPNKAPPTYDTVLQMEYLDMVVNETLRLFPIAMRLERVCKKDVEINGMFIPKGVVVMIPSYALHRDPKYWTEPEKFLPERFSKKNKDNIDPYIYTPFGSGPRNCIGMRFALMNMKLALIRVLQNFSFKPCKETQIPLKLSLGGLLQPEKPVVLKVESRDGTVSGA
Method in brief: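 Compounds in DMSO were pin-transferred onto CYP3A4 enzyme-substrate mix and held 10 min at room temperature. NADPH regenerating solution started the reaction for 1 h; luciferin detection reagent stopped it, and luminescence was read after 20 min.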
Potency means the concentration at half of the fitted maximal effect.

Row | Compound | Potency [1] | Potency [2] | Potency [3] | Potency [4] | Potency [5] | Potency [6] | Potency [7] | Potency [8] | activity change, negative = inhibition [4] | activity change, negative = inhibition [5]
1 | O=[N+]([O-])/N=C1\NCCN1Cc1ccc(Cl)nc1 | inactive | inactive | inactive | inactive | inactive | inactive | inactive | inactive |  | 
2 | CN(C)P(=O)(N(C)C)N(C)C | inactive | inactive | inactive | inactive | inactive | inactive | inactive | inactive |  | 
3 | Nc1ncn[nH]1 | inactive | inactive | inactive | inactive | inactive | inactive | inactive | inactive |  | 
4 | O=S(=O)(O)C(F)(F)C(F)(F)C(F)(F)C(F)(F)C(F)(F)C(F)(F)C(F)(F)C(F)(F)F | inactive | inactive | inactive | 42.6 µM (active) and 22.4 µM (active) | 537 nM (active) and 502 nM (active) and 423 nM (active) | inactive and 50.2 µM (active) | inactive | inactive |  | 
5 | Cc1ccc([N+](=O)[O-])cc1 | inactive | inactive | inactive | inactive | inactive | inactive | inactive | inactive |  | 
6 | C[N+](C)(C)CC(=O)O | inactive | inactive | inactive | inactive | inactive | inactive and 17.4 µM (active) | inactive | inactive |  | 
7 | Clc1cccc(C(Cl)(Cl)Cl)n1 | inactive | inactive | inactive | inactive | inactive | 11.2 µM (active) | inactive | inactive |  | 
8 | CCOP(=O)(OCC)OCC | inactive | inactive | inactive | 49.4 µM (active) and inactive | 35 µM (active) and inactive | 17.5 µM (active) and inactive | inactive | inactive |  | 
9 | O=C(O)c1nn(Cc2ccc(Cl)cc2Cl)c2ccccc12 | inactive | inactive | 62.8 µM (active) and inactive | inactive | 70.5 µM (active) and inactive | inactive | inactive | inactive |  | 
10 | COc1ccc(C=O)cc1OC | inactive | inactive | inactive | 9.04 µM (active) and 71 µM (active) | inactive | 32.1 µM (active) and 31.7 µM (active) | inactive | inactive |  | 
11 | ClCc1ccccn1 | inactive | inactive | 39.2 µM (active) | 78.1 µM (active) and inactive | inactive | inactive | inactive | inactive |  | 
12 | CN(C)c1nc(=O)n(C2CCCCC2)c(=O)n1C | inactive | inactive | inactive | inactive | inactive | inactive | inactive | inactive |  | 
13 | CC(C)(O)C#N | inactive | inactive | inactive | 75.3 µM (active) and 39.9 µM (active) | 42.4 µM (active) | inactive and 39.9 µM (active) | inactive | inactive |  | 
14 | CC(C)(c1ccc(OCC2CO2)cc1)c1ccc(OCC2CO2)cc1 (centres undefined) | inactive | inactive | inactive | 50.9 µM (active) and 79.6 µM (active) | 64.1 µM (active) and 39.9 µM (active) | inactive | inactive | inactive |  | 
15 | O=NN1CCOCC1 | inactive | inactive | inactive | inactive | inactive | inactive | inactive | inactive |  | 
16 | C[N+](C)(C)CC(=O)[O-] | inactive | inactive | inactive | inactive | inactive | inactive | inactive | inactive |  | 
17 | CCOP(=S)(OCC)SCSC(C)(C)C | inactive | 40.2 µM (active) and 56.4 µM (active) | inactive | 9.01 µM (active) and 3.17 µM (active) | 32 µM (active) and 14.2 µM (active) | 39.9 µM (active) | inactive | 12.7 µM (active) and 7.1 µM (active) |  | 
18 | Brc1ccc(Br)cc1 | inactive | inactive | inactive | inactive | inactive | inactive | inactive | inactive |  | 

Row | Compound | Potency [1] | Potency [2] | Potency [3] | Potency [4] | Potency [5] | Potency [6] | Potency [7] | Potency [8] | activity change, negative = inhibition [4] | activity change, negative = inhibition [5]
19 | CCN(CC)C(=O)C(C)Oc1cccc2ccccc12 (centres undefined) | inactive | inactive | inactive | 1.01 µM (active) and 633 nM (active) | 11.4 µM (active) and 35.6 µM (active) | 14.3 µM (active) and 28.3 µM (active) | inactive | 6.33 µM (active) |  | 
20 | CCC[CH2][Sn]([Cl])([Cl])[CH2]CCC | inactive | inactive | 36 µM (active) | 8.07 µM (active) and 22.4 µM (active) | 36 µM (active) | inactive | 39.4 µM (active) and 17.4 µM (active) | inactive |  | 
21 | Nc1ccc([N+](=O)[O-])cc1N | inactive | inactive | inactive and 71 µM (active) | 25.2 µM (active) | 39.9 µM (active) and 63.3 µM (active) | 35.6 µM (active) and 31.7 µM (active) | inactive | 35.6 µM (active) and inactive |  | 
22 | CCCCOCCOC(C)=O | inactive | inactive | inactive | 77.6 µM (active) and inactive | inactive | inactive | inactive | inactive |  | 
23 | CC[n+]1c(-c2ccccc2)c2cc(N)ccc2c2ccc(N)cc21 | 31.6 µM (active) and 12.3 µM (active) | inactive | 562 nM (active) and 2.19 µM (active) | 7.07 µM (active) and 5.49 µM (active) | 35.4 µM (active) and 30.9 µM (active) | 9.99 µM (active) and 10.2 µM (active) | inactive |  |  | 
24 | O=C1Nc2ccc(Cl)cc2C(c2ccccc2)=NC1O (centres undefined) | inactive |  |  |  |  |  |  |  |  | 
25 | CCNc1nc(Cl)nc(NC(C)(C)C#N)n1 | inactive | inactive | inactive | inactive | inactive | 39.9 µM (active) | inactive |  |  | 
26 | ClC(Cl)(Cl)Br | inactive | inactive | inactive | 39.4 µM (active) |  | inactive | inactive | inactive | 17.8% [at 23.6 µM] (inactive) | -6.85% [at 23.6 µM] (inactive)
27 | C=C(C)C#N | inactive | inactive | inactive | inactive | inactive | inactive | inactive | inactive |  | 
28 | CS(=O)(=O)NC(=O)c1cc(Oc2ccc(C(F)(F)F)cc2Cl)ccc1[N+](=O)[O-] | inactive | inactive | inactive | inactive and 79.6 µM (active) | 19.3 µM (active) and 17.8 µM (active) | inactive | inactive | inactive |  | 
29 | C[C@]12CCC(=O)C=C1CC[C@@H]1[C@@H]2CC[C@@]2(C)[C@H]1CC[C@]2(C)O | inactive | inactive | 45.2 µM (active) and inactive | 35.9 µM (active) and inactive | 35.9 µM (active) | inactive | inactive | inactive |  | 
30 | O=C1C(Cl)=C(Cl)C(=O)c2ccccc21 | 11.3 µM (active) and 25.2 µM (active) | 79.9 µM (active) and 31.7 µM (active) | 17.9 µM (active) and 17.8 µM (active) | 7.99 µM (active) and 5.64 µM (active) | 5.04 µM (active) and 4.48 µM (active) | 17.9 µM (active) and 8.94 µM (active) | 21.9 µM (active) | 17.9 µM (active) and 17.8 µM (active) |  | 
31 | COC(=O)Nc1nc2ccccc2[nH]1 | inactive | inactive | inactive | inactive | inactive and 71 µM (active) | 11.2 µM (active) and 20 µM (active) | inactive |  |  | 
32 | CCCCCCCC[N+](C)(CCCCCCCC)CCCCCCCC | 63.2 µM (active) and inactive and 79.6 µM (active) | inactive | 28.2 nM (active) and 56.5 nM (active) and 564 nM (active) | 5.63 µM (active) and 3.56 µM (active) and 31.7 µM (active) | 28.2 µM (active) and 2.83 µM (active) and 35.6 µM (active) | 39.8 µM (active) and 35.6 µM (active) | 21.8 nM (active) and 39 nM (active) and 977 nM (active) | 1 µM (active) and 449 nM (active) and 6.33 µM (active) |  | 
33 | CC1CC(=O)O1 (centres undefined) | inactive | inactive | inactive | inactive | inactive | inactive | inactive | inactive |  | 
34 | COP(=S)(OC)Oc1ccc(Sc2ccc(OP(=S)(OC)OC)cc2)cc1 | inactive | inactive | 63.3 µM (active) and inactive | 3.17 µM (active) and 4.9 µM (active) | 5.64 µM (active) and 11 µM (active) | inactive | inactive | inactive |  | 
35 | Oc1ccc(Cl)cc1Cc1ccccc1 | inactive | inactive | 67.8 µM (active) and inactive | 3.56 µM (active) and 1.61 µM (active) and 2.19 µM (active) | 25.2 µM (active) and 12.1 µM (active) and 9.77 µM (active) | 44.8 µM (active) and 33 µM (active) and 30.9 µM (active) | inactive | inactive |  | 
36 | CCOP(=S)(OCC)SCn1c(=O)oc2cc(Cl)ccc21 | inactive | 8.55 µM (active) and 3.99 µM (active) | 13.5 µM (active) and 25.2 µM (active) | 76.2 nM (active) and 89.4 nM (active) | 1.08 µM (active) and 1.12 µM (active) | 2.7 µM (active) and 3.99 µM (active) | 23.5 µM (active) | 241 nM (active) and 317 nM (active) |  | 
